HT1080NT lethal: kills 2HG-producing HT-1080-NT fibrosarcoma cells; HT-1080-NT fibrosarcoma viability, CellTiter-Glo ATP luminescence, 48 h; AID 686970; Potency, µM (top dose mostly 46.1 µM), most hits filed as cytotoxic; actives 1.6% (n = 360,000);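 further: NT is the 2HG producing partner of a matched IDH1 knockdown line; nearly all actives have a fitted effect of over 55% in size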
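Fibrosarcoma NT cells, 750 per well in 5% FBS RPMI, were exposed to compound for 48 hours. Viability: CellTiter-Glo luminescence.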
HT1080 IDH1KD tx: HT-1080 IDH1 knockdown cell toxicity (counter line); HT-1080 IDH1 knockdown viability, ATP luminescence, 48 h; Potency, µM (highest dose often 46.1 µM), hits mostly cytotoxic; actives 2% (n = 360,000)
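IDH1KD HT-1080 cells, 750/well, RPMI + 5% FBS; compound pinned after 2 h settling; 48 h, 37 °C; CellTiter-Glo luminescence; % activity normalised to DMSO and no-cell wells; curves fitted, classed by r2 and efficacy.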
IL1B secr inh: inflammasome signaling inhibition, IL-1 beta readout; activity change, % at 57.5 µM; AID 743279; THP-1 LPS/ATP IL-1B secretion, AlphaLISA, 16 h; hits give low values; actives 4.7% (n = 360,000); in the data active means activity change below about -50%; inconclusive means mostly about -30% to -49%
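THP-1 cells pretreated 1 hr with compounds (up to 57.5 uM final), then stimulated with LPS (250 ng/mL final) plus ATP (1.25 mM final); secreted IL-1B measured by AlphaLISA after 16 hr, decreased signal indicating inhibition.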
TDP1 cell CPT: DT40-hTDP1 cell growth loss with CPT; actives 12% (n = 420,000); Potency, µM (doses to about 46.2 µM), actives largely listed as inhibitors; chicken DT40 Tdp1-/-;hTDP1 cells + 20 nM CPT, ATP luminescence, 48 h; AID 686979; further: nearly all actives have a fitted effect of over 55% in size
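Chicken DT40 Tdp1-/- cells stably complemented with human TDP1 were seeded at 400 cells/well in medium containing 20 nM camptothecin, exposed to pin-transferred compounds, and grown at 37 °C for at least 48 hr. Viability was read as ATP luminescence.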
DT40 TDP1 no CPT: qHTS for Inhibitors of human tyrosyl-DNA phosphodiesterase 1 (TDP1): qHTS in cells in absence of CPT | DT40 Tdp1-/- hTDP1 cells, no CPT, ATP luminescence, 48 h | Potency, µM (top dose mostly 46.2 µM), actives largely listed as inhibitors | actives 15% (n = 420,000); further: nearly all actives have a fitted effect of over 55% in size
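Growth kinetics read by CellTiter-Glo luminescence after ≥48 hr at 37 °C. Cells: DT40 Tdp1-/- stably carrying human TDP1, 400 per well, compound exposure in the absence of CPT (DMSO vehicle).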
A number is an active result; - = inactive; ? = inconclusive; . = no result shown; ! = not confirmed by another sample; [ ] = remark or other dose. An excerpt weighted towards active compounds, which were near 19% of everything screened. Unless noted, the call rests on the fitted dose curve; in most records, active means well fitted curve in the direction sought with a large enough effect; inconclusive means small, poorly fitted or top-dose-only effect, or another doubt; inactive means no such curve, though single readings can be large; an effect the other way counts as inactive or inconclusive.

SMILES | HT1080NT lethal | HT1080 IDH1KD tx | IL1B secr inh | TDP1 cell CPT | DT40 TDP1 no CPT
O=C(NNc1ccccc1)C(CCO)C(=O)NNc1ccccc1 | 7.3µM | 6.5µM | - | - | -
Cc1c(C2CC(=O)N(c3ccccc3)C2=O)[nH]n(-c2ccccc2)c1=O (configuration not stated) | - | - | - | 16µM | ?
Cc1nc2ccccc2c2oc(C(=O)NCCN3CCCCC3C)cc12 (configuration not stated) | - | - | - | ? | 16.4µM
COc1cccc(CNC(=O)c2ccc(CSc3nc4ccncc4n3Cc3cccc(C)c3)cc2)c1 | . | . | . | 20.6µM | 16.4µM
CC(=O)Nc1cc2c(cc1NC(=O)Cn1nc(-c3ccccc3)ccc1=O)OCCO2 | - | - | - | - | -
Cc1ccc(Cn2c(Cc3ccccc3)nc3ccccc32)cc1 | - | - | - | 18µM! | 16µM
C=CCSc1nnc(C2CCCN(Cc3ccccc3O)C2)n1C (configuration not stated) | . | . | . | - | -
O=C(CNc1ccc(Br)cc1)Nc1ccc(S(=O)(=O)N2CCCCC2)cc1 | - | - | - | ? | 29µM
CCc1nn2c(=O)c(S(=O)(=O)Nc3ccc(C(C)C)cc3)c(C)nc2s1 | - | - | - | ? | 16.4µM
COc1ccc(Cl)cc1NS(=O)(=O)c1cccc(C(=O)NC2CCN(Cc3ccccc3)CC2)c1 | ? | - | -57.4 | ? | ?
Cc1ccccc1Nc1nnc(-c2ccc(C)c(S(=O)(=O)NCC3CCCO3)c2)c2ccccc12 (configuration not stated) | . | . | . | ? | 13µM
CCc1ccc(C(=O)c2cn(CC(=O)Nc3ccc(F)c(F)c3)c3cc(OC)c(OC)cc3c2=O)cc1 | . | . | . | 21µM | 16µM
COc1cccc(CCNc2ncnc3sc(C(=O)N4CCN(C)CC4)c(C)c23)c1 | . | . | . | -[9.04 µM] | -
Cc1cccc(C)c1C(OCCN(C)C)C1CCCCC1 (configuration not stated) | - | - | - | 18µM | ?
O=C1c2ccccc2C(=O)N1/N=C/c1ccc(O)c(O)c1O | - | - | - | 4.11µM | ?
CCc1noc(C)c1C(=O)OCC(=O)Nc1nc(-c2ccc(F)c(F)c2)cs1 | - | - | -80 | ? | 15µM
Cc1ccc(C(C(=O)NCc2ccco2)N(C(=O)CNC(=O)c2cccs2)c2ccc(C)cc2C)cc1 (configuration not stated) | - | - | - | 29µM | 6.5µM
Clc1cccc(-c2cc3nc4c(c(NCc5ccco5)n3n2)CCCC4)c1 | ? | - | -96 | 21µM | 11µM
COC(=O)[C@@]12CCCN1[C@H](c1ccc(-c3ccc(F)cc3)cc1)[C@H]1C(=O)N(C)C(=O)[C@H]12 | - | - | - | ? | ?
CCOC(=O)C(C)Oc1cccc2c(=O)n(CC(=O)NCc3ccc4c(c3)OCO4)ccc12 (configuration not stated) | ? | ? | - | 2.6µM | 2.3µM
COc1cccc(C(=O)C(=O)N2CCN(C(=O)OCc3ccccc3)CC2)c1 | - | - | - | ? | ?
N#C/C(=C\c1ccc([N+](=O)[O-])cc1)C(=O)NCCCn1ccnc1 | - | - | - | ? | ?
COc1ccc(-n2nc3c(N4CCCC(C(=O)NCc5ccc(C)cc5)C4)nnc(C)c3c2C)cc1 (configuration not stated) | . | . | . | 4.61µM | 3.26µM
O=C(Nc1ccc(F)cc1F)c1ccccc1NC(=O)C1CC=CCC1C(=O)O (configuration not stated) | - | - | - | ? | ?
COCC(=O)N(C)[C@H]1C[C@H]2c3[nH]c4ccccc4c3CCN2C(=O)[C@H]1[C@H](C)O | - | - | - | - | ?
CN(C)C(=O)c1cc2c(c(-c3cccc(-c4ccccc4F)c3)n1)[C@@H](CCO)N(S(C)(=O)=O)C2 | - | - | - | - | -
CCn1c2ccccc2c2cc(/C=N/n3cnnc3)ccc21 | ? | - | -59 | 18µM | -
Cc1nn(C)c(C(=O)NC(=S)Nc2ccccc2Br)c1Cl | - | - | ? | - | -
Cc1c(C(=O)NCc2ccccn2)oc2ccc(S(=O)(=O)N3CCC4(CC3)OCCO4)cc12 | - | - | - | - | -
CCN(CC)CCCNC(=O)Cn1ncc2c3ccccc3n(Cc3ccccc3)c2c1=O | . | . | . | - | -
